Results filed as inconclusive are left out. Active and inactive are the calls of the source. The calls were made as follows: active = hit-call score of the fitted dose curve at least 0.9, where 1 is the maximum; inconclusive = response in the unintended direction; inactive = score below 0.9.
Each compound was assayed against human Protein Tyrosine Phosphatase Non-receptor Type 6 (PTPN6), PTPN6 (gene 5777) (UniProt P29350) (assay: NVS_ENZ_hPTPN6: NovaScreen (NVS) Enzymatic Assay for human Protein Tyrosine Phosphatase Non-receptor Type 6 (PTPN6) (AID 2283210)).
Method in brief: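 Cell-free assay with recombinant PTPN6 expressed in SF9 cells, fluorescent substrate, product separated from substrate by electrophoretic mobility shift; read 1.33 hours after dosing. Primary screen in duplicate at 25 uM, actives retested in concentration series; DMSO baseline.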

Sequence of human Protein Tyrosine Phosphatase Non-receptor Type 6 (PTPN6), PTPN6 (gene 5777) (P29350 whole entry, looked up): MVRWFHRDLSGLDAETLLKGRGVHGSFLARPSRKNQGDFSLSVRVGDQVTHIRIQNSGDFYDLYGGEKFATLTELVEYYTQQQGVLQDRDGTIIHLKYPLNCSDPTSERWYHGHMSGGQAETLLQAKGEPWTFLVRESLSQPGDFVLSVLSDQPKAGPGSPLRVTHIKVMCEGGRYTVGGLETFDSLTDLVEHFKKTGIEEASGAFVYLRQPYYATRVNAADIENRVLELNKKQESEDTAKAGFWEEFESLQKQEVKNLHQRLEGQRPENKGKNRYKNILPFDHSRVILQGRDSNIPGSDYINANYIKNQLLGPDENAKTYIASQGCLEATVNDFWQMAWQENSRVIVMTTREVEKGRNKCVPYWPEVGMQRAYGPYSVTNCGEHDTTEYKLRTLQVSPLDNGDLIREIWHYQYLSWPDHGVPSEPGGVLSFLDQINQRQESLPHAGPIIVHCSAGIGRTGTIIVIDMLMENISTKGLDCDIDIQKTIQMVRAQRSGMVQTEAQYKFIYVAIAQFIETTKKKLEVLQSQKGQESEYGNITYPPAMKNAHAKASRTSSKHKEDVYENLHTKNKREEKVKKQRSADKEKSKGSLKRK

outcome, inactive:
COc1ccc(C(=O)Nc2nc3ccccc3c(NCc3ccccc3)c2C#N)cc1
CCCCCCC(C=O)=Cc1ccccc1
CC(COCC(C)OC(=O)c1ccccc1)OC(=O)c1ccccc1 (centres undefined)
c1ccc2occc2c1

What follows are compounds tested against human Rho Associated Coiled-coil Containing Protein Kinase 1 (ROCK1), ROCK1 (gene 6093) (UniProt Q13464) (assay: NVS_ENZ_hROCK1: NovaScreen (NVS) Enzymatic Assay for human Rho Associated Coiled-coil Containing Protein Kinase 1 (ROCK1) (AID 2283214)).
Method in brief: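 Cell-free recombinant human ROCK1 activity assay; fluorescent substrate and product separated by electrophoretic mobility shift, read 1 h after dosing. Screened in duplicate at 25 uM; loss of signal versus DMSO baseline scored as inhibition.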

Sequence of human Rho Associated Coiled-coil Containing Protein Kinase 1 (ROCK1), ROCK1 (gene 6093) (Q13464 whole entry, looked up): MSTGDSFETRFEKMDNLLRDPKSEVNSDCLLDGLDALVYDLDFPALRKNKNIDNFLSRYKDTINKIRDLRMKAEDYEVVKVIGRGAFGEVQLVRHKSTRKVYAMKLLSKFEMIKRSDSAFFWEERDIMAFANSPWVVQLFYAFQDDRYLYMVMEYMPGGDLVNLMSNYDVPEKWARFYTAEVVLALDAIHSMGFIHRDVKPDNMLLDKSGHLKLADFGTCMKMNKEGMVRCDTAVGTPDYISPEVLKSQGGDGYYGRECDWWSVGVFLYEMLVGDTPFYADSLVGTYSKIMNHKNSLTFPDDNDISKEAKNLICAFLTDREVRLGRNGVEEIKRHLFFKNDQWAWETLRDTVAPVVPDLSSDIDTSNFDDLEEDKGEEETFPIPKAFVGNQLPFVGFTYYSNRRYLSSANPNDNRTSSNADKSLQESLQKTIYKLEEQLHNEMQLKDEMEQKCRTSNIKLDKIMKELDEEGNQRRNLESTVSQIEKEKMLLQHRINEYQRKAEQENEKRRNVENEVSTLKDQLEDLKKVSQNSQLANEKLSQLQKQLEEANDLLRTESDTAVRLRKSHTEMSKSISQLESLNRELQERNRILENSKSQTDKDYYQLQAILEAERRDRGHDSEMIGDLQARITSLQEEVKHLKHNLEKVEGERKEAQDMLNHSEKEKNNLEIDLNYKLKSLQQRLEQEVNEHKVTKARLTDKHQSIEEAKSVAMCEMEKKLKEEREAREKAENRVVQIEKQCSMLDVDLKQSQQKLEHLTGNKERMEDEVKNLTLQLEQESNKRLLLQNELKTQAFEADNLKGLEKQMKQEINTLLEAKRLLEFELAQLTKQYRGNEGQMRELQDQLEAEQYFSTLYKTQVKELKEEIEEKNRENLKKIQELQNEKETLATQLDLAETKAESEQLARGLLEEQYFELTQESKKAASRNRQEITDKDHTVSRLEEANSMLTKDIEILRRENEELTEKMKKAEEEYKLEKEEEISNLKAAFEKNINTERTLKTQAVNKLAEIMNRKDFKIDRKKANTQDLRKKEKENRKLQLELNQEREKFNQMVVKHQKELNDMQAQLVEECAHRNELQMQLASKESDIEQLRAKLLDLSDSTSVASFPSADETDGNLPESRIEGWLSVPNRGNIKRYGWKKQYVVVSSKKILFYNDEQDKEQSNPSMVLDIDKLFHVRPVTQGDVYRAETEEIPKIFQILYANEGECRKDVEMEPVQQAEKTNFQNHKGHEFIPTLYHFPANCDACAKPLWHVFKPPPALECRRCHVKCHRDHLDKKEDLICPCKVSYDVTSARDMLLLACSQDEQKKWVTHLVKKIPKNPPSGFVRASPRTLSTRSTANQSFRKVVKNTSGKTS

outcome, inactive:
CN(C)C(=O)NC1(c2ccccc2)CCN(CCC[C@]2(c3ccc(Cl)c(Cl)c3)CCCN(C(=O)c3ccccc3)C2)CC1
O=C(Oc1ccccc1)c1cccc(C(=O)Oc2ccccc2)c1
CC(C)c1cccc(C(C)C)c1
O=C(N[C@@H](c1ccccc1)[C@@H]1CCCCN1)c1cccc(C(F)(F)F)c1Cl
N[C@@H](Cc1c[nH]c2ccccc12)C(=O)O

Each compound was assayed against human Sirtuin 2 (SIRT2), SIRT2 (gene 22933) (UniProt Q8IXJ6) (assay: NVS_ENZ_hSIRT2: NovaScreen (NVS) Enzymatic Assay for human Sirtuin 2 (SIRT2) (AID 2283217)).
Method in brief: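 Cell-free recombinant human SIRT2, fluorescent substrate with product separated by electrophoretic mobility shift, 1 hr. Screened in duplicate at 25 uM; hits rerun singly in concentration-response up to 50 uM, relative to DMSO.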

Sequence of human Sirtuin 2 (SIRT2), SIRT2 (gene 22933) (Q8IXJ6 whole entry, looked up): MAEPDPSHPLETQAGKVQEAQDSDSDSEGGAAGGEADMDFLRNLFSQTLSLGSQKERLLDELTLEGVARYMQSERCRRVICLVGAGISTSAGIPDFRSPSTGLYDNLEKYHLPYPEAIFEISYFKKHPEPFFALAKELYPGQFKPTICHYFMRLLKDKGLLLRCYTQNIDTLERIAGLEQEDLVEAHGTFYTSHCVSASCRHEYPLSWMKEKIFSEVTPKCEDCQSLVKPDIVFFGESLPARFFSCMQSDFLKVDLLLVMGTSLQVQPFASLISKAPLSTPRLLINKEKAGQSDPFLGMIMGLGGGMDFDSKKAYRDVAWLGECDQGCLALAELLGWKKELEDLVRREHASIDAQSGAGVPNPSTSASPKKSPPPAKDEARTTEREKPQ

AC50, active:
CN(C)C(=O)NC1(c2ccccc2)CCN(CCC[C@]2(c3ccc(Cl)c(Cl)c3)CCCN(C(=O)c3ccccc3)C2)CC1 1.69 µM
CCN(CC)CCOc1ccc(C(=C(Cl)c2ccccc2)c2ccccc2)cc1 21 µM

outcome, inactive:
C=CCc1ccc(OC)c(OC)c1
O=C(N[C@@H](c1ccccc1)[C@@H]1CCCCN1)c1cccc(C(F)(F)F)c1Cl
Cc1occc(=O)c1O

These compounds were tested against human Sirtuin 1 (SIRT1), SIRT1 (gene 23411) (UniProt Q96EB6) (assay: NVS_ENZ_hSIRT1: NovaScreen (NVS) Enzymatic Assay for human Sirtuin 1 (SIRT1) (AID 2283219)).
Method in brief: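 Cell-free recombinant SIRT1 with a fluorescent substrate; substrate and product separated by electrophoretic mobility shift and read by fluorescence intensity, 1 h after dosing. Primary screen at 25 uM in duplicate; hits re-run in concentration-response up to 50 uM, relative to DMSO.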

Sequence of human Sirtuin 1 (SIRT1), SIRT1 (gene 23411) (Q96EB6 whole entry, looked up): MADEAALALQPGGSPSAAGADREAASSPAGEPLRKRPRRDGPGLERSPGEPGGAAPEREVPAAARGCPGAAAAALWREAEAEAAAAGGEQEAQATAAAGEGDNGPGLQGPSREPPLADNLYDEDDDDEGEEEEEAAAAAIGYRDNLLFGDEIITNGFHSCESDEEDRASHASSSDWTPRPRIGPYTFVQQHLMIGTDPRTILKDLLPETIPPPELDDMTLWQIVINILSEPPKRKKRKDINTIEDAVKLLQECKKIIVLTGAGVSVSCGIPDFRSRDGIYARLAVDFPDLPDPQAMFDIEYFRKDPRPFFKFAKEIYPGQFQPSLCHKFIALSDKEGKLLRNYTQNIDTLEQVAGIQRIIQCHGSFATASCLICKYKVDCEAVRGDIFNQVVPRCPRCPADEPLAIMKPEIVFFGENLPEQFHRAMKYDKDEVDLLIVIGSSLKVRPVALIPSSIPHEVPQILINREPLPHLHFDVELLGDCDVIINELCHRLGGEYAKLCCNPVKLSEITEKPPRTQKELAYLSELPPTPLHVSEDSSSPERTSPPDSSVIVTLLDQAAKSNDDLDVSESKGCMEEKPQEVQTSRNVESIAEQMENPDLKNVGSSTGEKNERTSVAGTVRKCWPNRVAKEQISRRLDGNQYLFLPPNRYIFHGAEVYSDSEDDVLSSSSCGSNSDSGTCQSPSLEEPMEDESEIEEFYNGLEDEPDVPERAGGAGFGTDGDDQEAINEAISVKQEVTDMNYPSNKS

outcome, inactive:
O=C(Oc1ccccc1)c1cccc(C(=O)Oc2ccccc2)c1
CC1=C(C)S(=O)(=O)CCS1(=O)=O
Cc1cc(SC2=C(O)C[C@@](CCc3ccc(N)cc3)(C(C)C)OC2=O)c(C(C)(C)C)cc1CO
COC(=O)CCC(=O)OC
N[C@@H](Cc1c[nH]c2ccccc12)C(=O)O

What follows are compounds tested against human Sirtuin 3 (SIRT3), SIRT3 (gene 23410) (UniProt Q9NTG7) (assay: NVS_ENZ_hSIRT3: NovaScreen (NVS) Enzymatic Assay for human Sirtuin 3 (SIRT3) (AID 2283222)).
Method in brief: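 Cell-free enzyme assay with recombinant protein and fluorescent substrate, product separated by electrophoretic mobility shift; read 1 hour after dosing. Screened in duplicate at 25 uM, then singleton concentration-response up to 50 uM; loss of signal versus DMSO.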

Sequence of human Sirtuin 3 (SIRT3), SIRT3 (gene 23410) (Q9NTG7 whole entry, looked up): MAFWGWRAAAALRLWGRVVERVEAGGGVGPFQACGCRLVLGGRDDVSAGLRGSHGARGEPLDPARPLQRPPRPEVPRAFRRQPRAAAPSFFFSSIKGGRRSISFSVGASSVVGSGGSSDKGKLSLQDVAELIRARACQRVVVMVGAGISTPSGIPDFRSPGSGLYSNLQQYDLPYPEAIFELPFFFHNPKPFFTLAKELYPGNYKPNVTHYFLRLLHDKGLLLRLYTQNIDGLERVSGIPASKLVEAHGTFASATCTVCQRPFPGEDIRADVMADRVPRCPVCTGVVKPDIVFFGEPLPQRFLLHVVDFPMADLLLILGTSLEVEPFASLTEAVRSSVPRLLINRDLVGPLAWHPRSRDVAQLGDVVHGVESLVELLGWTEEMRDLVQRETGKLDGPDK

AC50, active:
CC(C)OC(=O)C(C)(C)Oc1ccc(C(=O)c2ccc(Cl)cc2)cc1 8.69 µM

outcome, inactive:
O=C(N[C@@H](c1ccccc1)[C@@H]1CCCCN1)c1cccc(C(F)(F)F)c1Cl
CCN(CC)CCOc1ccc(C(=C(Cl)c2ccccc2)c2ccccc2)cc1
O=C1NC(=O)C(c2ccccc2)(c2ccccc2)N1
COC(=O)CCC(=O)OC

— PubChem BioAssay (EPA / NIEHS)
